The results in this text go back to PubChem BioAssay (EPA / NIEHS).

Activity calls are given as the source filed them. The calls were made as follows: active = hit-call score of the fitted dose curve at least 0.9, where 1 is the maximum; inactive = score below 0.9.

Chain of Broad substrate specificity ATP-binding cassette transporter ABCG2 (Homo sapiens) (Q9UNQ0 whole entry, looked up): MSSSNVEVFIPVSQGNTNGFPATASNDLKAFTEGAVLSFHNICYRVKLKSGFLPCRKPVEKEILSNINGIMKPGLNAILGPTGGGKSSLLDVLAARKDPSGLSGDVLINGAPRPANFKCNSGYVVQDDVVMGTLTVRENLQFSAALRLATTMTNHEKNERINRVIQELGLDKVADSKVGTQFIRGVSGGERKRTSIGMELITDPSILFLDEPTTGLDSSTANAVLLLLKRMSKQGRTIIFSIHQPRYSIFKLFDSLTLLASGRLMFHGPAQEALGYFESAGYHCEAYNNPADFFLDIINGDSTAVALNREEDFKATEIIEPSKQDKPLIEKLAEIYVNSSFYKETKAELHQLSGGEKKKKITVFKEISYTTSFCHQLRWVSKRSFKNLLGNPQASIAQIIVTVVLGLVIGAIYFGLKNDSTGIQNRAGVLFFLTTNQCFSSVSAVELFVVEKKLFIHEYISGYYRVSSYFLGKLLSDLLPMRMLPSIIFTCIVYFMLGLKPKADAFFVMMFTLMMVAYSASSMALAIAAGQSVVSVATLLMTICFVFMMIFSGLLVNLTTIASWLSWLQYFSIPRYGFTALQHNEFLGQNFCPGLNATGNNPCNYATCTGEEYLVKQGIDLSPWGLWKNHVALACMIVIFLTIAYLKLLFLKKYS

Read-out in the experiment: Broad substrate specificity ATP-binding cassette transporter ABCG2 (Homo sapiens) (UniProt Q9UNQ0)
The experiment is described as follows: LTEA_HepaRG_ABCG2: Life Technologies and Expression Analysis (LTEA) Assay for ABC Transporter (ABCG2) using HepaRG (AID 2283465). Particulars: mRNA level, 48 h; actives raise or lower the signal. On the procedure:
LTEA_HepaRG is a cell based, multiplexed-readout assay that uses HepaRG, a human liver cell line, with measurements taken at 48 hours after chemical dosing on a 96-well plate.LTEA_HepaRG_ABCG2 is one of 102 assay component(s) measured in the LTEA HepaRG cell culture assay. It is a marker of Steatosis/NR mediated transport.Data from the assay component LTEA_HepaRG_ABCG2 was analyzed into 1 endpoint. This assay endpoint, LTEA_HepaRG_ABCG2, was analyzed with bidirectional fitting relative to DMSO as the negative control and baseline of activity. Using a type of inducible reporter, measures of mRNA induction for gain or loss-of-signal activity can be used to understand regulation of transcription factor activity. To generalize the intended target to other relatable targets, this assay endpoint is annotated to the transporter intended target family, where the subfamily is ABC transporter.
A total of 1060 chemcials from the ToxCast library were tested in eight-point concentration-response experiments. Cell culture and cytotoxicity assays were conducted at Thermo Fisher Scientific's Custom Services facility (Madison, WI). A single lot of human HepaRG cells (Thermo Fisher Scientific, Frederick, MD) was used for the cell culture experiments. 96-well format collagen type I coated plates of human HepaRG cells were prepared using established methods. Briefly, cryopreserved HepaRG cells were thawed, plated at a density of approximately 100,000 cells/well in HepaRG Thaw, Plate, and General Purpose media (HPRG770, Thermo Fisher Scientific), and incubated for 48 hours. 0.5% DMSO was selected as vehicle control to balance the requisite need of DMSO in HepaRG cultures to maintain differentiation (for example, baseline metabolism, proportions of hepatocytes vs. cholangiocytes), while enabling further hepatic receptor pathway activation (for example, PXR and CAR) in response to chemical exposure. 48 hours after plating, the culture medium was replaced with HepaRG Serum-Free Incudtion Media. Cells were exposed to each test chemical in duplicate and maintained in CO2 incubators for another 48 hours. Chemical plates were thawed to room temperature and 200x concentrations of treatment groups were prepared. 8-point conentration-reponse curves were made with the highest exposure at 100 uM, followed by half-log dilutions, all in 0.5% DMSO. Each test plate contained variouse controls, induction positive controls (1mM phenobarbital), cytotoxicity positive controls ([…] aflatoxin B1), vehicle controls (0.5% DMSO), and total lysis controls (0.5% DMSO). Cell morphology images were taken using an Essen IncuCyte FLR automated microscope, with six 96-well plates imaged in about 24 minutes. Images were captured and exported and JPEG files. Spent culture media was transfered to black-well plates for the LDH assay, and remaining media was sorted at -80 C for later use. Cells were treated with RLT buffer and frozen until shipped for gene expression analysis. Total RNA was isolated from the cell suspension in 75 uL of Buffer RLT (Qiagen, Germantown, MD 20874) by Quintiles/Expression Analysis (Durham, NC) using a custom isolation procedure. Total RNA from each plate well was transferred to a preamplification plate. Fluidigm's 96.96 Dynamic ArrayTM (Fluidigm, Amsterdam, the Netherlands) technology was used for gene expression analyses by quantitative reverse transcription polymerase chain reaction (qRT-PCR, performed by Quintiles/Expression Analysis, Durham, NC)89. Standard TaqManTM Assays (Applied Biosystems/ThermoFisher Scientific, Foster City, CA) were used to assess the expression of 93 genes selected based on their selectivity and sensitivity to important hepatic receptors known to be modulated by environmental chemicals; importance in human hepatocyte functionality; and hepatotoxicity. […]
Turning to `C[C@@H](Oc1ccc(CNC(=O)c2cccnc2Oc2ccc3c(c2)OCO3)c(F)c1)C(=O)O`, the result was inactive.

Regarding `CCCCCCCCN(C)C`, the molecule was classed as inactive.

On to `C=CCc1cc(S(=O)(=O)c2ccc(O)c(CC=C)c2)ccc1O`, for which the molecule was called inactive.

`CNC(C)=O`: the call was inactive.

`OC[C@H]1O[C@@H]2O[C@H]3[C@H](O)[C@@H](O)[C@@H](O[C@H]4[C@H](O)[C@@H](O)[C@@H](O[C@H]5[C@H](O)[C@@H](O)[C@@H](O[C@H]6[C@H](O)[C@@H](O)[C@@H](O[C@H]7[C@H](O)[C@@H](O)[C@@H](O[C@H]1[C@H](O)[C@H]2O)O[C@@H]7CO)O[C@@H]6CO)O[C@@H]5CO)O[C@@H]4CO)O[C@@H]3CO`: the call was inactive.

As for `CCCc1ccccc1`, the molecule was classed as inactive.

In the case of `Cc1nc(-c2ccccn2)ncc1C(=O)Nn1cc(C)c2cc(F)ccc21`, the result was inactive.

On to `Nc1ccn([C@@H]2O[C@H](CO)[C@@H](O)[C@@H]2O)c(=O)n1`, for which the call was inactive.

Regarding `O=c1[nH]cnc2c1ncn2[C@H]1CC[C@@H](CO)O1`, the outcome was inactive.

On to `CCc1ccc(O)c(C(C)(C)C)c1`, for which the outcome was inactive.

`C[C@]12C=CC(=O)C=C1CC[C@H]1[C@@H]3C[C@@H](O)[C@](O)(C(=O)CO)[C@@]3(C)C[C@H](O)[C@@]12F`: the molecule was called inactive.

With `CCCC(CCC)C(=O)O`, the call was inactive.

As for `CCN(CC)C(=S)SSC(=S)N(CC)CC`, the outcome was inactive.

For the molecule `COS(C)(=O)=O`, the result was inactive.

As to `CCCCCOC(C)=O`, the result was inactive.

As for `CCCCCCCC/C=C\CCCCCCCC(=O)OC[C@@H](O)[C@H]1OC[C@H](O)[C@H]1O`, the molecule was classed as inactive.

On to `CC(C)CC(C)O` (stereo not given), for which the outcome was inactive.

Consider `O=C1CN(N=Cc2ccc([N+](=O)[O-])o2)C(=O)N1`, for which the AC50 was 50 µM (active).

As for `NC(N)=O`, the result was inactive.

For `NC(=O)N(O)[C@@H]1COc2cc(OCc3ccccc3)ccc21`, the molecule was called inactive.

Regarding `OC[C@H]1O[C@@](CO)(O[C@H]2O[C@H](CO)[C@@H](O)[C@H](O)[C@H]2O)[C@@H](O)[C@@H]1O`, the result was inactive.

Take `CCCCCCOC(=O)CC(CC(=O)OCCCCCC)(OC(=O)CCC)C(=O)OCCCCCC`: the result was inactive.

With `CC[C@H](C)C(=O)O[C@H]1C[C@H](O)C=C2C=C[C@H](C)[C@H](CC[C@@H](O)C[C@@H](O)CC(=O)O)[C@H]21`, the call was inactive.

Take `CC(C)C(=O)Nc1ccc([N+](=O)[O-])c(C(F)(F)F)c1`: the call was inactive.

For the molecule `CCc1cccc(CC)c1N`, the outcome was inactive.

As for `Cn1c(=O)c2[nH]cnc2n(C)c1=O`, the outcome was inactive.

Regarding `Cn1cc[nH]c1=S`, the result was inactive.

As to `OCCNCCO`, the molecule was called inactive.

In the case of `CC(C)c1nnc2ccc(-c3ocnc3-c3cc(F)ccc3F)cn12`, the AC50 was 0.384 µM (active).

For the molecule `c1ccc2cc3ccccc3cc2c1`, the molecule was called inactive.

Take `NNC(=O)c1ccncc1`: the molecule was called inactive.

As for `c1ccc2c(c1)-c1cccc3c1c-2cc1ccccc13`, the molecule was called inactive.

For `CCn1nc(C)c2c1C(=O)NCC(c1ccc(O)cc1)=N2`, the molecule was classed as inactive.

As to `CCCCCCCC1CCC(=O)O1` (stereo not given), the molecule was classed as inactive.

As for `O=C(O)c1ccc2c(c1)nc(C(=O)NC1CCN(C3CC3)CC1)n2Cc1cc(-c2ccc(Cl)s2)on1`, the molecule was classed as inactive.

For the molecule `CCCCN1C(=O)[C@@H]([C@H](O)C2CCCCC2)NC(=O)C12CCN(Cc1ccc(Oc3ccc(C(=O)O)cc3)cc1)CC2`, the AC50 was 1.54 µM (active).

As for `c1ccc2ncccc2c1`, the molecule was called inactive.

On to `O=C(O)c1cccc(C(=O)O)c1`, for which the outcome was inactive.

With `CC(=O)c1ccccc1`, the molecule was called inactive.

Regarding `O=C(O)[C@H](O)[C@@H](O)C(=O)O`, the result was inactive.

A word on the AC50: it is the concentration giving half of the maximal activity seen.
